Source: PubChem (Broad Institute)
The sample as a whole holds a higher share of hits than the screen did.
miR-122 inh = miR-122 suppressors via Renilla sensor increase, primary screen, cell-based, Huh7 psiCHECK-miR122, Renilla luciferase, single point. 48 h. activation, % at 12.5 µM. actives 0.14% (n = 340,000). AID 623901, 2012;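 active means mean activation of 30% or more, with every replicate also reaching 30%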;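 further: 0% = median of neutral control wells and 100% = median of positive control wells; higher luciferase signal means stronger suppression of miR-122 activity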
* = called active by the depositor.

SMILES | miR-122 inh
COc1cccc(NC(=O)N(C)C[C@H]2Oc3ncc(C#Cc4ccccc4)cc3C(=O)N([C@@H](C)CO)C[C@H]2C)c1 | 5
C[C@@H]1CN([C@@H](C)CO)C(=O)c2cc(C#CC(C)(C)O)cnc2O[C@H]1CN(C)C(=O)C1CC1 | 2
COc1cccc(-c2cnc3c(c2)C(=O)N([C@H](C)CO)C[C@@H](C)[C@H](CN(C)Cc2ccccc2)O3)c1 | -7
C[C@@H]1CN([C@H](C)CO)S(=O)(=O)c2ccc(/C=C/c3ccccc3)cc2O[C@H]1CN(C)C(=O)c1ccccc1 | -8
C/C=C/c1cnc2c(c1)C(=O)N([C@@H](C)CO)C[C@@H](C)[C@H](CN(C)C(=O)c1cccnc1)O2 | -1
COc1cccc(-c2cnc3c(c2)C(=O)N([C@H](C)CO)C[C@H](C)[C@H](CN(C)Cc2cccc(C(F)(F)F)c2)O3)c1 | 0
C[C@H](CO)N1C[C@H](C)[C@H](CN(C)C(=O)C2CCC2)Oc2cc(-c3ccc(C(=O)N(C)C)cc3)ccc2S1(=O)=O | 55*
C[C@H](CO)N1C[C@H](C)[C@H](CN(C)S(=O)(=O)c2cccc(F)c2)Oc2ncc(-c3ccc(F)cc3)cc2C1=O | 6
C[C@@H]1CN([C@H](C)CO)S(=O)(=O)c2ccc(C#Cc3ccncc3)cc2O[C@H]1CN(C)C(=O)C1CCCCC1 | -32
COCC(=O)N(C)C[C@@H]1Oc2cc(-c3ccccc3)ccc2S(=O)(=O)N([C@H](C)CO)C[C@@H]1C | 6
O=C(OCc1ccccc1Cl)c1ccccc1C(=O)c1ccccc1 | -137
COCC(=O)Nc1ccc2c(c1)OC[C@@H](C)NC[C@H](C)[C@H](OC)CN(C)C2=O | -1
COc1cccc(C#Cc2ccc3c(c2)O[C@@H](CN(C)C(C)=O)[C@@H](C)CN([C@@H](C)CO)S3(=O)=O)c1 | -4
C[C@H](CO)N1C[C@H](C)[C@@H](CN(C)Cc2ccc(C(F)(F)F)cc2)Oc2c(cccc2N(C)C)C1=O | -98
C[C@@H]1CN([C@H](C)CO)C(=O)c2cc(-c3cccnc3)cnc2O[C@@H]1CN(C)C(=O)Nc1ccc(F)cc1 | 6
CC(C)Cc1nc2sc3c(=O)[nH]cnc3c2c2c1CCC2 | -126
CCS(=O)(=O)Nc1ccc2c(c1)C(=O)N(C)C[C@@H](OC)[C@H](C)CN(Cc1cccnc1)[C@H](C)CO2 | 0
C[C@@H]1CN([C@@H](C)CO)C(=O)c2cc(/C=C/c3ccccc3)cnc2O[C@@H]1CN(C)C(=O)C1CCC1 | -2
COc1cc2nc(C3CCC3)n(NC(=O)C3CCCC(OC)C3)c(=O)c2cc1OC (stereo not drawn) | 34*
NC(=O)C1CCN(C2=C(Cl)C(=O)c3ccccc3C2=O)CC1 | 70*
CCC(=O)Nc1ccc2c(c1)C(=O)N(C)C[C@@H](OC)[C@H](C)CN(Cc1ccccc1OC)[C@H](C)CO2 | -40
Cc1ccc(S(=O)(=O)N(C)C[C@@H]2Oc3ncc(-c4cccc(F)c4)cc3C(=O)N([C@H](C)CO)C[C@@H]2C)cc1 | -1
COc1ccccc1NS(=O)(=O)c1cc(NC(=S)NCC2CCCO2)ccc1C (stereo not drawn) | -99
C[C@@H]1CN([C@H](C)CO)C(=O)c2cc(C#CC3(O)CCCC3)cnc2O[C@@H]1CN(C)Cc1cncnc1 | 2
O=C(NCCCN1CCN(Cc2ccccc2)CC1)c1nnc(Cc2c(F)cccc2Cl)o1 | -103
SMILES | miR-122 inh
COCC(=O)Nc1ccc2c(c1)OC[C@H](C)NC[C@@H](C)[C@@H](OC)CN(C)C2=O | 0
C[C@@H]1CN([C@H](C)CO)C(=O)c2cc(C#Cc3ccccc3)cnc2O[C@H]1CN(C)Cc1ccccn1 | -2
CCc1ccc(-c2cc(C(=O)NCc3ccccn3)c3ccccc3n2)cc1 | -148
C[C@H]1CN([C@@H](C)CO)S(=O)(=O)c2ccc(C#Cc3cccnc3)cc2O[C@H]1CN(C)C(=O)C1CC1 | -6
C[C@@H]1CN([C@@H](C)CO)C(=O)c2cc(-c3cncnc3)cnc2O[C@H]1CN(C)CC1CCOCC1 | 6
Cc1cccc(NS(=O)(=O)c2cccc(C(=O)N3CCCCCCC3)c2)c1 | -163
Cc1ccccc1OCC(O)CNC1CCC(NCC(O)COc2ccccc2C)CC1 (stereo not drawn) | 31*
Cc1ccccc1NC(=O)Nc1ccc2c(c1)C(=O)N(C)[C@H]1CC[C@@H](CC(=O)NCC3CC3)O[C@H]1CO2 | -218
COCC#Cc1ccc2c(c1)O[C@@H](CN(C)C(=O)C1CCCCC1)[C@H](C)CN([C@@H](C)CO)S2(=O)=O | -10
CC(=O)NC(c1ccc(C)cc1)c1cc(Cl)c2cccnc2c1O (stereo not drawn) | 31*
C[C@@H]1CN([C@H](C)CO)C(=O)c2cc(C#Cc3ccccn3)cnc2O[C@H]1CN(C)Cc1cccnc1 | 4
C[C@H]1CCCCO[C@@H](CN(C)CC2CCCCC2)[C@@H](C)CN([C@@H](C)CO)C(=O)c2cc(NC(=O)Nc3cccc4ccccc34)ccc2O1 | 33*
C[C@@H]1CN([C@H](C)CO)C(=O)c2cc(-c3cccnc3)cnc2O[C@@H]1CN(C)C(=O)C1CC1 | 7
CCC(=O)N(C)C[C@@H]1Oc2cc(C#C[C@H](C)O)ccc2S(=O)(=O)N([C@H](C)CO)C[C@H]1C | 4
COc1ccccc1-c1cnc2c(c1)C(=O)N([C@@H](C)CO)C[C@H](C)[C@@H](CN(C)CC1CCCC1)O2 | 6
CC(=O)Oc1ccc2c(c1)C(=O)c1ccccc1CO2 | 35*
C[C@@H]1CN([C@H](C)CO)S(=O)(=O)c2ccc(-c3ccc(C(=O)N(C)C)cc3)cc2O[C@@H]1CN(C)C(=O)C1CCC1 | 43*
C[C@@H]1CCCCO[C@@H](CN(C)CC2CCCCC2)[C@H](C)CN([C@@H](C)CO)C(=O)c2cc(NC(=O)Nc3cccc4ccccc34)ccc2O1 | 31*
C[C@H]1CN([C@@H](C)CO)S(=O)(=O)c2ccc(C#Cc3ccccc3F)cc2O[C@@H]1CN(C)C(=O)Cc1ccccc1 | -12
CC(=O)c1cccc(S(=O)(=O)NCC2CCCCC2)c1 | 51*
Oc1ccccc1/C=N/Nc1nc2ccccc2o1 | 48*
CC(C)c1ccc(NC(=O)C[C@H]2CC[C@H]3[C@@H](COc4ccc(NC(=O)Nc5ccc(F)c(F)c5)cc4C(=O)N3C)O2)cc1 | 45*
Cc1cccc(S(=O)(=O)C(C#N)c2nc3ccccc3nc2N2CCCC2)c1 (stereo not drawn) | -119
COCC(=O)N(C)C[C@H]1Oc2ncc(C#Cc3ccncc3)cc2C(=O)N([C@@H](C)CO)C[C@@H]1C | 7
Cc1ccccc1OCC(=O)NNC(=O)Nc1ccc(Cl)cc1 | -144
SMILES | miR-122 inh
CC(=O)N1[C@@H](CO)[C@H](c2ccccc2)[C@@H]1CNC(=O)CN1CCOCC1 | -108
Cc1ccc(S(=O)(=O)N/N=C/c2ccc(OCC(=O)Nc3ccccc3Cl)cc2)cc1 | -219
C[C@@H]1CN([C@@H](C)CO)S(=O)(=O)c2ccc(Br)cc2O[C@@H]1CN(C)CC1CCOCC1 | 6
COc1ccc(-c2c(-c3ccccc3)c(C(=O)C(=O)NCCCN(C)C)n3ccc4cc(OC)c(OC)cc4c23)cc1OC | 38*
CCCC#Cc1ccc2c(c1)O[C@@H](CN(C)C(=O)c1cccnc1)[C@H](C)CN([C@@H](C)CO)S2(=O)=O | -18
C[C@H](CO)N1C[C@H](C)[C@H](CN(C)C(=O)CC2CC2)Oc2cc(-c3ccccc3)ccc2S1(=O)=O | -10
COc1ccc(NS(=O)(=O)c2cc(OC)ccc2OC)cc1 | -130
